Results filed as inconclusive are left out. The source made the active and inactive calls. How the source made its calls: active means hit-call score of the fitted dose curve at least 0.9, where 1 is the maximum; inconclusive means response in the unintended direction; inactive means score below 0.9.
experiment: CCTE_Shafer_MEA_acute_LDH: CCTE's Lactate Dehydrogenase Assay for Cytotoxicity in the Neural Acute Assay, Shafer Lab (AID 2284086);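 further: active means LDH release rises above DMSO vehicle level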
Method: CCTE_Shafer_MEA_acute assay is conducted using Axion Biosystems 48 well microelectrode array (MEA) plates and Maestro recording system. Each well of the MEA plate contains a grid of 16 microelectrodes embedded in the culture surface. Electrically active cells, such as neurons, can be cultured over the electrodes, and electrical activity in these cells can be recorded extracellularly. The spontaneous firing of neurons is captured from each electrode on a microsecond timescale providing both temporally and spatially precise data. […] The CCTE_Shafer_MEA_acute assay uses primary cultures of rat cortical neurons. As these cultures mature over time, neural networks develop functional activity and form cohesive networks in which electrical activity can be highly coordinated. Baseline 40-minute recordings are made on days post-plating 13 or 15, followed by a secondary 40-minute recording after chemical exposure.CCTE_Shafer_MEA_acute_LDH is a component of the CCTE_Shafer_MEA_acute assay. It measures the lactate dehydrogenase enzyme activity using spectrophotometry.Data from the assay component CCTE_Shafer_MEA_acute_LDH was analyzed into 1 assay endpoint. This assay endpoint, CCTE_Shafer_MEA_acute_LDH, was analyzed in the positive analysis fitting direction relative to DMSO as the negative control and baseline of activity. Using a type of viability reporter, gain-of-signal activity can be used to understand cell viability.
Immediately following the 40 min recording in the presence of compounds, 50 uL of media was removed from each well and transferred to a sterile 96-well plate. This was used to determine LDH released from cells during compound exposure using a kit from Promega where absorbance was determined in a Molecular Devices VersaMax plate reader at 490 nm.

Compound | outcome
CC(C)(C)CC(C)(C)c1ccc(O)cc1 | inactive
C[C@]12CCC(=O)C[C@@H]1CC[C@@H]1[C@@H]2CC[C@]2(C)[C@@H](O)CC[C@@H]12 | inactive
COC(=O)Cc1ccccc1 | inactive
C=C(C)C(=O)[O][Sn]([CH2]CCC)([CH2]CCC)[CH2]CCC | inactive
CCC(C)(C)c1ccc(O)c(C(C)(C)CC)c1 | inactive
CCCCCCCCc1ccc(O)cc1 | inactive
CC(=O)[O][Hg][c]1ccccc1 | inactive
O=C(Nc1ccc2[nH]ccc2c1)c1cc2cc(F)ccc2n1Cc1cccc(F)c1 | inactive
CC(C)(c1ccccc1)c1ccc(O)c(C(C)(C)c2ccccc2)c1 | inactive
CC(C)(C)c1cc(O)ccc1O | inactive
O=C1C2(Cl)C3(Cl)C4(Cl)C(Cl)(Cl)C5(Cl)C3(Cl)C1(Cl)C5(Cl)C24Cl (stereo not given) | inactive
O=C(O)C(F)(F)C(F)(F)C(F)(F)C(F)(F)C(F)(F)C(F)(F)C(F)(F)C(F)(F)C(F)(F)C(F)(F)F | inactive
CC(=O)OC(c1ccccc1)C(Cl)(Cl)Cl (stereo not given) | inactive
CC(C)(OO)c1ccccc1 | inactive
O=C(O)C(Cl)(Cl)Cl | inactive

— PubChem BioAssay (EPA / NIEHS)
